Compound activity as filed in PubChem.
A selection: hits, their analogues and other compounds. The true share with any hit is near 17%.
DT40 TDP1 no CPT: qHTS for Inhibitors of human tyrosyl-DNA phosphodiesterase 1 (TDP1): qHTS in cells in absence of CPT. DT40 Tdp1-/- hTDP1 cells, no CPT, ATP luminescence, 48 h. Potency, µM (highest dose often 46.2 µM), for the others: at the highest dose activity change, negative = growth inhibition, most hits filed as inhibitors. actives 15% (n = 420,000). AID 686978, 2013; note: % is set by controls: 0 for no effect and ±100 for the full control effect; nearly all actives have a fitted effect of over 55% in size
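Readout: luminescence from CellTiter-Glo after 30 min in the dark at RT. Cells: DT40 Tdp1-/- with stable hTDP1, 400/well. Exposure: compounds alone, ≥48 hr, 37 °C.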
TDP1 cell CPT: DT40-hTDP1 cell growth loss with CPT. chicken DT40 Tdp1-/-;hTDP1 cells + 20 nM CPT, ATP luminescence, 48 h. Potency, µM (doses to about 46.2 µM), for the others: at the highest dose activity change, negative = growth inhibition, hits mostly inhibitors. actives 12% (n = 420,000). AID 686979; note: % is set by controls: 0 for no effect and ±100 for the full control effect; nearly all actives have a fitted effect of over 55% in size
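Cell growth measured by CellTiter-Glo luminescence after a minimum 48 h, 37 C compound exposure with 20 nM CPT in Tdp1-knockout DT40 cells stably expressing hTDP1, seeded 400/well; qHTS titration format.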
HepG2 tox: counter-screen for TGF-b inhibitors: cytotoxicity in HepG2 cells. HepG2 CAGA-GFP viability, ATP luminescence, 18 h. Potency, µM (top dose mostly 46.1 µM), for the others: at the top dose activity change, negative = cytotoxicity, most hits filed as cytotoxic. actives 0.76% (n = 410,000). AID 588856
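CellTiter-Glo luminescence gave cytotoxicity after 18 hours at 37 degrees C. The cells were HepG2 CAGA-GFP in 1% FBS DMEM, stimulated with 500 pg/mL TGF-beta after compound addition. %Activity was normalised to no-cell wells (complete cell-killing) and DMSO (no toxicity), and curves were fitted and classified.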
HT1080 IDH1KD tx: kills HT-1080 cells with IDH1 knockdown; HT-1080 IDH1 knockdown viability, ATP luminescence, 48 h; Potency, µM (series often up to 46.1 µM), without a hit: top-dose activity, negative = toxicity, actives largely listed as cytotoxic; actives 2% (n = 360,000);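 note: 0% = DMSO wells and -100% = cell-free medium wells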
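Assay cells: HT-1080 with IDH1 knockdown, 750 per well, RPMI/5% FBS. Exposure: 48 h at 37 °C following 2 h pre-incubation. Read: CellTiter-Glo luminescence; fitted concentration-response, curve class assigned.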
HT1080-NT tox: kills 2HG-producing HT-1080-NT fibrosarcoma cells; HT-1080-NT fibrosarcoma viability, CellTiter-Glo ATP luminescence, 48 h; Potency, µM (doses to about 46.1 µM), without a hit: at the highest dose activity, negative = less viability, hits mostly cytotoxic; actives 1.6% (n = 360,000); AID 686970;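 note: NT is the 2HG producing partner of a matched IDH1 knockdown line; 0% = DMSO-treated cells and -100% = media-only wells without cells; nearly all actives have a fitted effect of over 55% in size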
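Viability by CellTiter-Glo luminescence after 48 h compound exposure at 37C of HT-1080-NT cells (750/well, RPMI, 5% FBS). % activity scaled between DMSO wells and medium-only wells, then curve-fitted and categorized by curve class.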
TGFb SMAD3 inh: TGF-b pathway inhibition; HepG2 CAGA-GFP TGF-b/SMAD3 reporter, GFP fluorescence, 18 h; TGF-beta stimulated, 500 pg/mL final; actives 1.2% (n = 410,000); AID 588855; Potency, µM (series often up to 46.1 µM), for inactives: top-dose activity, negative = inhibition, hits mostly inhibitors; note: % is set by controls: 0 for no effect and ±100 for the full control effect; nearly all actives have a fitted effect of over 65% in size
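Read-out: total well GFP (ex488/em500-530) summed from mean per-cell fluorescence. Cells: HEPG2 CAGA-GFP, 1% FBS DMEM, 18 h at 37 degrees C with 500 pg/mL final TGF-beta. Unstimulated wells served as the full-inhibition control; stimulated DMSO wells = 0%.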
* hit, by the source's call; u = inconclusive; x = not tested or not shown; [ ] = remark or other dose. Calls come from the whole dose curve; as a rule, active = well fitted curve in the direction sought with a large enough effect; inconclusive = small, poorly fitted or top-dose-only effect, or another doubt; inactive = no such curve, though single readings can be large; an effect the other way counts as inactive or inconclusive. Potency is the fitted concentration of half-maximal effect.

SMILES	DT40 TDP1 no CPT	TDP1 cell CPT	HepG2 tox	HT1080 IDH1KD tx	HT1080-NT tox	TGFb SMAD3 inh
Cc1ccc(C)c(N2CCN(C(=O)C3CCCN(S(=O)(=O)c4cccc5nonc45)C3)CC2)c1 (configuration not stated)	6.5µM*	9.2µM*	-13%	x	x	-25%
COc1ccc(C(=O)Nc2ccc3[nH]ccc3c2)cc1	26µM*	u	-33%	21µM*	18µM*	-9%
COc1ccc(NC(=O)COC(=O)CCNC(=O)c2ccco2)cc1Cl	2%	0%	6%	6%	1%	14%
CCOc1ccc(NC(=O)CCc2nnc3ccc(N4CCC5(CC4)OCCO5)nn23)cc1	4%	-3%	-2%	12%	6%	2%
COc1cccc(-c2nccc(NCc3ccccc3OC)n2)c1	u	-29%	x	x	x	x
Cc1ccc2c(c1)[nH]c1c(N3CCN(Cc4ccccc4)CC3)ncnc12	4.6µM*	5.8µM*	-70%	u	u	11µM*
COc1cc(CN2C[C@@H](CO)O[C@@H](n3cnc4c(NCC(C)C)ncnc43)C2)cc(OC)c1OC	2%	-1%	1%	0%	3%	-3%
Cc1ccccc1Cc1c(C)nc2c(-c3ccccc3)c(C)[nH]n2c1=O	21µM*	u	-43%	x	x	u
CCOC(=O)N1CCC(NC(=O)c2ccc3c(c2)N(Cc2cc(C)ccc2C)C(=O)c2ccccc2S3=O)CC1 (configuration not stated)	18µM*	6.5µM*	-19%	x	x	u
O=C1/C(=C/c2ccccc2)CCc2ccc(Cl)nc21	4.6µM*	2.6µM*	-35%	18µM*	u	20µM*
C=C1C=C(C(F)F)n2ncc(C(=O)NCc3ccc(F)cc3)c2N1	u	u	4%	x	x	2%
CC(C)(C)c1ccc(OCCC(=O)OCC(=O)NC(=O)NC2CCCC2)cc1	18µM*	18µM*	-30%	u	u	u
COc1ccc(S(=O)(=O)N2CCCCC2)cc1NC(=O)c1ccc2ccccc2n1	13µM*	15µM*	2%	13%	16%	11%
Cc1ccc2cc(CCNS(=O)(=O)c3ccc(F)cc3)c(=O)[nH]c2c1C	18µM*	21µM*	-29%	-2%	-5%	-9%
Cc1cccc(N2CCN(C(=O)CCCn3c(=O)c4cccn4c4cccnc43)CC2)c1C	18µM*	u	0%	u	u	-8%
Cc1cccc(CCNC(=O)C2CCC(CNS(=O)(=O)c3c(C)cc(C)cc3C)CC2)c1 (configuration not stated)	16µM*	u	-24%	x	x	-19%
CCCCONc1ncnc2nonc12	-21%	-4%	2%	10%	13%	-6%
O=Cc1cn(-c2ccc(F)cc2)c2ccccc12	u	-29%	-1%	4%	6%	-30%
CCSc1nnc(Cn2c(=O)sc3ccccc32)n1-c1ccccc1C	u	u	4%	14%	2%	-7%
COc1cc(-c2nnc(SCC3(c4ccc(Br)cc4)OCCO3)o2)cc(OC)c1OC	u	16µM*	6%	-52%	-4%	-5%
CCOC(=O)c1cnc2ccc(OCC)cc2c1NCCc1ccc(OC)c(OC)c1	2.3µM*	3.3µM*	-48%	x	x	13µM*
Cc1cccc(CN2CCc3nnc(C(C)NC(=O)C4CCOCC4)n3CC2)c1 (configuration not stated)	0%	14%	x	x	x	x
COc1ccc(C(=O)NCC(=O)N=Nc2c(O)n(C)c3ccccc23)cc1OC	-2%	-9%	-3%	1%	2%	-1%
CCOC(=O)c1c(NC(=S)NC(=O)c2ccc(Cn3cc(Cl)cn3)o2)sc2c1CCC(C)C2 (configuration not stated)	8.2µM*	13µM*	-16%	-4%	2%	2%
Cc1cccc2cc(CN(CC3CCCO3)C(=O)c3cccc(F)c3)c(N(C)C)nc12 (configuration not stated)	-5%	3%[9.04 µM]	x	x	x	x
SMILES	DT40 TDP1 no CPT	TDP1 cell CPT	HepG2 tox	HT1080 IDH1KD tx	HT1080-NT tox	TGFb SMAD3 inh
COc1cc(OC)c(Nc2cc(C)nc3ncnn23)cc1Cl	u	-26%	-8%	x	x	12%
N#Cc1ccc(-c2c(-c3ccccc3)ncc3cc(F)ccc23)cc1	16µM*	10µM*	-16%	-10%	-22%	u
CCCC(=O)N1CCC1(C)C(=O)Nc1ccccc1C(C)(C)C (configuration not stated)	-18%	0%	1%	19%	25%	31%
O=C1c2sc3nc4n(c(=O)c3c2CCC1Br)CCCCC4 (configuration not stated)	2.9µM*	3.3µM*	6%	-5%	7%	-18%
COc1ccc(CNC(=O)c2cnc3sc(N4CCCC4)nn3c2=O)cc1OC	u	9.2µM*	-23%	x	x	-3%
COc1cc(C=NNc2ccccc2)ccc1OC(=O)c1ccccc1	18µM*	u	-2%	u	u	0%
CCN(CC)CCN(C)C1CCC(c2ccccc2)CC1 (configuration not stated)	21µM*	16µM*	-51%	-12%	-11%	-3%
COc1ccccc1NC(=O)Nc1nc(C(N)Cc2ccc(Cl)cc2)cs1 (configuration not stated)	23µM*	9.2µM*	-91%	u	u	u
CCN(C(=O)CSc1nnc2c3ccccc3n(CC)c2n1)C1CCS(=O)(=O)C1 (configuration not stated)	u	-29%	-5%	-4%	-1%	0%
CC(O)(c1ccc(F)c(F)c1)c1nc(-c2cnc3ccccc3c2)cs1 (configuration not stated)	15µM*	16µM*	-29%	u	u	16µM*
CC(=O)Nc1cccc(C(=O)N2CCN(S(=O)(=O)c3ccc4ccccc4c3)CC2)c1	5%	-19%	4%	-13%	-10%	-21%
Cc1c(C(=O)OCC(=O)N(C)Cc2ccc(Cl)cc2)oc2ccccc12	6%	1%	-19%	0%	-5%	4%
O=C(Nc1cccc(S(=O)(=O)N2CCCCC2)c1)c1c2c(nc3ccccc13)CCN(Cc1ccccc1)C2	18µM*	21µM*	-5%	-21%	-20%	u
COc1c(Cl)cc(Cl)cc1C(=O)Nc1ccc(CN2CCCCC2)cc1	16µM*	u	-2%	0%	-21%	-1%
CCCCOC(=O)Sc1nc2ccccc2o1	u	u	-20%	-1%	1%	4%
COc1ccccc1NC(=O)Nc1ccnn1C1CCN(C(=O)C2CCOC2)CC1 (configuration not stated)	-5%	-2%	1%	-1%	-1%	-3%
